Laboratory results: PubChem BioAssay
Calls of active or inactive are those of the source.

Tests used:
[1] = small molecules captured by biotinylated probe aFSTL3 – biochemical, small-molecule microarray, fluorescence 635/667, stem cell growth factor project, primary screen (AID 1064); settings: higher = more signal;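 also: measures binding of the biotinylated anti-FSTL3 antibody to printed compounds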
[2] = binders from COS7 lysate, DM2A8 probe, primary screen, torsin A project, cell lysate, small-molecule microarray, fluorescence 635/667 (AID 1065); settings: higher = more signal, COS7 lysate expressing mutant human TOR1A
[3] = small molecules captured by biotinylated probe aFGF2 – biochemical, small-molecule microarray, fluorescence 635/667, stem cell growth factor project, primary screen (AID 1067); settings: higher = more signal;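 also: measures binding of biotinylated aFGF2 protein to printed compounds on slides; z-score merges feature fluorescence and signal-to-noise across triplicate slides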
[4] = small molecules captured by biotinylated probe aFGF10 – biochemical, small-molecule microarray, fluorescence 635/667, stem cell growth factor project, primary screen (AID 1071); settings: higher = more signal;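 also: score merges 667 nm spot intensity and signal to noise from triplicate slides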
[5] = target: Neurogenic locus notch homolog protein 2 (Homo sapiens) (UniProt Q04721); test: small molecules binding Notch2 protein – biochemical, small-molecule microarray, 635 nm fluorescence, stem cell growth factors, primary screen (AID 1073); settings: higher = more signal
Chain of Neurogenic locus notch homolog protein 2 (Homo sapiens) (Q04721 whole entry, looked up, canonical isoform): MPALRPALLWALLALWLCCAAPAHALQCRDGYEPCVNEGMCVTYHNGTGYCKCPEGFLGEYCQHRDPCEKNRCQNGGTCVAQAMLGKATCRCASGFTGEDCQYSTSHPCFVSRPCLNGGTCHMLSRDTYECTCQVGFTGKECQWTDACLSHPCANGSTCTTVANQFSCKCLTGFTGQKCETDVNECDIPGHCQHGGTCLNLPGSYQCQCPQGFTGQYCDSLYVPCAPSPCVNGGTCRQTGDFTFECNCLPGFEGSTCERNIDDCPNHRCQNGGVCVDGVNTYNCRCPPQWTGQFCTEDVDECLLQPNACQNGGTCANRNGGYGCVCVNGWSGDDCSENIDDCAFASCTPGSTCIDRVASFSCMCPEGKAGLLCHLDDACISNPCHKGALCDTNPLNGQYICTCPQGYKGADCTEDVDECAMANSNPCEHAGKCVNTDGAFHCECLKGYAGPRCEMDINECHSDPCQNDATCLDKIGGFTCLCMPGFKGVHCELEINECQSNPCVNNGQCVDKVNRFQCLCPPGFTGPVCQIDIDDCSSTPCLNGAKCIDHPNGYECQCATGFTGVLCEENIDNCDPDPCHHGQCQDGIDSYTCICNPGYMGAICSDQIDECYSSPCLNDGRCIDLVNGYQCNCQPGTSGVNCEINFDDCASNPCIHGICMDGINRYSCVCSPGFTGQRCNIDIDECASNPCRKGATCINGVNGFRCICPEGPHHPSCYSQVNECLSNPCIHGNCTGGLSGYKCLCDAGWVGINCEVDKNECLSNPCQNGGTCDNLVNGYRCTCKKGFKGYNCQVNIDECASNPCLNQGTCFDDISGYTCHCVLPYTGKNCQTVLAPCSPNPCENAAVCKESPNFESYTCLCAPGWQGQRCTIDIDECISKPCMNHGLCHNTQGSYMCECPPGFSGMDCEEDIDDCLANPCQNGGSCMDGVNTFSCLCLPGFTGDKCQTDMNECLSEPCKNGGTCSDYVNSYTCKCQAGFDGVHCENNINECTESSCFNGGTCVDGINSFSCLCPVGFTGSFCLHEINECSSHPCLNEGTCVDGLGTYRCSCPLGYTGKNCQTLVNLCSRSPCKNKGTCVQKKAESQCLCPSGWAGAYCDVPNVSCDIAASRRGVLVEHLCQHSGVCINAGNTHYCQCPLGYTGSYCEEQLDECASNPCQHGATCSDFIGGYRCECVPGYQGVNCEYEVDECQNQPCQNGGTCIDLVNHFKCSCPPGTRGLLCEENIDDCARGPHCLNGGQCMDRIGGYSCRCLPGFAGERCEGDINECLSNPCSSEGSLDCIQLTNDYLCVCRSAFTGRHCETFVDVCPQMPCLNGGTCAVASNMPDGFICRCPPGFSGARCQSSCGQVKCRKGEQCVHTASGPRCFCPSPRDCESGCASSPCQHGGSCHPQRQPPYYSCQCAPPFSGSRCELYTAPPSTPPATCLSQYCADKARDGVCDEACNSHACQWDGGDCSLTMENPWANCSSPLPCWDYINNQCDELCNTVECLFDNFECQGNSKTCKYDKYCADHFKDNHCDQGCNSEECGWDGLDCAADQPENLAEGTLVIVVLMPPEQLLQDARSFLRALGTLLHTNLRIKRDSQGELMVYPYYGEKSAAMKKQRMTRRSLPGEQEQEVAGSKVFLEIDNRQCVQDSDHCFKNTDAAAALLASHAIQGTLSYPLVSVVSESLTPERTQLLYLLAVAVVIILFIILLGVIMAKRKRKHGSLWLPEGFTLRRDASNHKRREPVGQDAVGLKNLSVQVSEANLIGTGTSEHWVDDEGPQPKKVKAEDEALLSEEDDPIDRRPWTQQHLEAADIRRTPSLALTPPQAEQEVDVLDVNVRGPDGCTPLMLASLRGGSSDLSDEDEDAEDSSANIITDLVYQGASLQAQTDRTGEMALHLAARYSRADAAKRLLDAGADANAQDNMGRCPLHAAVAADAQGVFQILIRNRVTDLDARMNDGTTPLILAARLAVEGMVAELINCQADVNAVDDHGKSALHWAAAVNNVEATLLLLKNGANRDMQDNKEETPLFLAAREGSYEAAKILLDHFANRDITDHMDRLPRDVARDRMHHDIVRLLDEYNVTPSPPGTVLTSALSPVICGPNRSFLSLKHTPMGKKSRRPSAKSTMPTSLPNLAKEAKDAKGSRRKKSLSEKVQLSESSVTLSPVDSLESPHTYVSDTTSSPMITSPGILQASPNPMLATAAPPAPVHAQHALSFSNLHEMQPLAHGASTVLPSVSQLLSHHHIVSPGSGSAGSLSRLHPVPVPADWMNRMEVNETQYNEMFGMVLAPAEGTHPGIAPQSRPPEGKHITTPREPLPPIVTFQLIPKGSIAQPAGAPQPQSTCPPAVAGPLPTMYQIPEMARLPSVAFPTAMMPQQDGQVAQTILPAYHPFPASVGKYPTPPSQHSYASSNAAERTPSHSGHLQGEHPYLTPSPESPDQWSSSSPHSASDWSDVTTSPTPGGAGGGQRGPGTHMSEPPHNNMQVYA

[6] = target: Pro-neuregulin-1, membrane-bound isoform (Homo sapiens) (UniProt Q02297); test: small molecules binding neuregulin-1 protein – biochemical, small-molecule microarray, fluorescence 635/667, psychiatric disease protein project, primary screen (AID 1075); settings: NRG1 binding, 635 nm fluorescence, higher = more signal;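 also: score combines 667 nm spot fluorescence with signal to noise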
Chain of Pro-neuregulin-1, membrane-bound isoform (Homo sapiens) (Q02297 whole entry, looked up, the tested form may be a part, canonical isoform): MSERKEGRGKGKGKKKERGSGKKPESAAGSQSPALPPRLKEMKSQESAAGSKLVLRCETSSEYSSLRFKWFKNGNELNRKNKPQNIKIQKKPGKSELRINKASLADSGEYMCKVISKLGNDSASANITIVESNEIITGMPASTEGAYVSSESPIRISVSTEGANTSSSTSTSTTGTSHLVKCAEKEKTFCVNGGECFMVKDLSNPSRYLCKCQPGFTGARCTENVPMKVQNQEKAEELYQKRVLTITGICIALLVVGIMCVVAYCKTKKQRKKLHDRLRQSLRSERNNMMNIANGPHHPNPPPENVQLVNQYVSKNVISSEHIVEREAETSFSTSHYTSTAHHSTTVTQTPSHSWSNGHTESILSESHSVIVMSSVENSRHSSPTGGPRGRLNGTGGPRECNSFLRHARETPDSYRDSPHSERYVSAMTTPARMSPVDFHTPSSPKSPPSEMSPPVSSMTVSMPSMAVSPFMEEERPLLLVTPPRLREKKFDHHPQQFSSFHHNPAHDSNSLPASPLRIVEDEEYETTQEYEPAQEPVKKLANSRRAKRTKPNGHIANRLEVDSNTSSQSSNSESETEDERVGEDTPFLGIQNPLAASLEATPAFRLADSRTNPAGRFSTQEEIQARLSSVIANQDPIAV

[7] = system: Neuregulin-1 EGF-like domain; test: small molecules binding NRG1 EGF domain – biochemical, small-molecule microarray, 635 nm fluorescence, primary screen (AID 1081); settings: higher = more signal;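 also: binding of the protein to compounds printed on small-molecule microarray slides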
[8] = FRG1 expression reporter modulators in myotubes – cell-based, C2C12 myotubes, firefly/Renilla luciferase, luminescence, FRG1 inhibition for FSHD, primary screen (AID 1084); settings: FRG1 promoter luciferase, higher = more signal, called active from +8 up or from −8 down
[9] = small molecules captured by biotinylated probe aFST – biochemical, small-molecule microarray, fluorescence 635/667, stem cell growth factor project, primary screen (AID 1086); settings: higher = more signal;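 also: score merges 667 nm fluorescence with signal-to-noise of each printed compound spot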
[10] = binders of probe aHhip on microarray, primary screen, stem cell growth factor project, biochemical, small-molecule microarray, fluorescence 635/667 (AID 1087); settings: higher = more signal;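 also: score merges spot fluorescence at 667nm with spot signal to noise ratio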

Q: For CN1C(=O)C2C=CC(C(O)C3CC=CCC3)N(Nc3ccccc3)C2C1=O (stereo not given), which composite z-score [1] is on record?
A: 0.0125

Q: And the composite z-score [2]?
A: 1.54

Q: What about the composite z-score [3] of the same compound?
A: 0.0631

Q: And the composite z-score [4]?
A: 0.752

Q: What about the composite z-score [5] of the same compound?
A: 1.62

Q: And the composite z-score [6]?
A: 1.85

Q: What about the composite z-score [7] of the same compound?
A: 1.29

Q: And the z-score [8]?
A: 0.294 (inactive)

Q: And the composite z-score [9]?
A: 0.733

Q: And the composite z-score [10]?
A: 0.382

Q: With CO[C@H]1COC(=O)[C@H](C)NC(=O)CC=C[C@@H](C)[C@H](NS(=O)(=O)c2ccc(C)cc2)COC(=O)CC=C[C@@H]1C as the compound, how does the composite z-score [1] read?
A: -0.734

Q: And the composite z-score [2]?
A: 1.84

Q: And the composite z-score [3]?
A: -0.172

Q: What about the composite z-score [4] of the same compound?
A: 0.0871

Q: What about the composite z-score [5] of the same compound?
A: -0.543

Q: And the composite z-score [6]?
A: -0.455

Q: And the composite z-score [7]?
A: -0.775

Q: And the z-score [8]?
A: -1.27 (inactive)

Q: What about the composite z-score [9] of the same compound?
A: 0.0005

Q: What about the composite z-score [10] of the same compound?
A: -0.199

Q: With COc1ccc([Si](C)(C)[C@H]2[C@H](CCO)O[C@@]3(C(=O)N(Cc4ccc(N5CCCCC5=O)cc4)c4ccccc43)[C@@H]2C)cc1 as the compound, how does the composite z-score [1] read?
A: 0.0352

Q: What about the composite z-score [2] of the same compound?
A: 0.959

Q: And the composite z-score [3]?
A: -0.0747

Q: And the composite z-score [4]?
A: -0.0971

Q: And the composite z-score [5]?
A: 0.308

Q: And the composite z-score [6]?
A: 1.46

Q: And the composite z-score [7]?
A: 1.05

Q: And the z-score [8]?
A: -4.59 (inactive)

Q: What about the composite z-score [9] of the same compound?
A: 0.172

Q: What about the composite z-score [10] of the same compound?
A: -0.0994

Q: Which composite z-score [1] does the source give for CO[C@H]1O[C@H](CO)[C@@H](OC(=O)Nc2ccc3c(c2)OCO3)[C@H](OC(=O)Nc2ccccc2)[C@@H]1OC(=O)Nc1ccccc1 here?
A: -0.214

Q: And the composite z-score [2]?
A: 0.215

Q: And the composite z-score [3]?
A: 0.0654

Q: And the composite z-score [4]?
A: 0.949

Q: And the composite z-score [5]?
A: -0.0622

Q: What about the composite z-score [6] of the same compound?
A: 1.27

Q: And the composite z-score [7]?
A: 1.29

Q: What about the z-score [8] of the same compound?
A: -1.6 (inactive)

Q: And the composite z-score [9]?
A: 0.188

Q: What about the composite z-score [10] of the same compound?
A: -0.0994

Q: Which composite z-score [1] does the source give for CO[C@H]1COC(=O)[C@@H](C)NC(=O)CC=C[C@@H](C)[C@H](OC)COC(=O)CC=C[C@@H]1C here?
A: -0.691

Q: What about the composite z-score [2] of the same compound?
A: 1.95

Q: What about the composite z-score [3] of the same compound?
A: -0.229

Q: What about the composite z-score [4] of the same compound?
A: -0.895

Q: What about the composite z-score [5] of the same compound?
A: -1.41

Q: And the composite z-score [6]?
A: -0.615

Q: And the composite z-score [7]?
A: 0.479

Q: What about the z-score [8] of the same compound?
A: -1.32 (inactive)

Q: And the composite z-score [9]?
A: -0.0849

Q: And the composite z-score [10]?
A: 0.0596

Q: What does the source list for CO[C@H]1COC(=O)[C@@H](OCc2ccccc2)C=C[C@H](C)[C@@H](OC)COC(=O)[C@H](OCc2ccccc2)C=C[C@@H]1C?
A: composite z-score [1]: -0.617; composite z-score [2]: -0.144; composite z-score [3]: -0.136; composite z-score [4]: -0.205; composite z-score [5]: -0.893; composite z-score [6]: -0.93; composite z-score [7]: -0.669; z-score [8]: -0.23 (inactive); composite z-score [9]: -0.0171; composite z-score [10]: -0.353

Q: With C=CCN1C(=O)[C@@]2(Cc3ccccc3)N=C(c3ccc(OCCCO)cc3)O[C@H]2c2ccccc21 as the compound, how does the composite z-score [1] read?
A: 1.02

Q: And the composite z-score [2]?
A: 0.22

Q: And the composite z-score [3]?
A: 0.0714

Q: And the composite z-score [4]?
A: 0.0096

Q: What about the composite z-score [5] of the same compound?
A: 0.895

Q: And the composite z-score [6]?
A: 0.14

Q: And the composite z-score [7]?
A: 1.14

Q: And the z-score [8]?
A: -2.86 (inactive)

Q: And the composite z-score [9]?
A: 0.691

Q: And the composite z-score [10]?
A: -0.132

Q: Which composite z-score [1] does the source give for CCOC(=O)C[C@H]1[C@H](OC(=O)c2ccccc2-c2ccccc2)[C@@H](NC(=O)c2ccc(-c3ccccc3)cc2)c2cc(OCCCO)ccc2N1C(=O)Cc1ccc(OC)cc1 here?
A: -0.191

Q: What about the composite z-score [2] of the same compound?
A: -0.0021

Q: And the composite z-score [3]?
A: -0.0642

Q: And the composite z-score [4]?
A: 0.389

Q: And the composite z-score [5]?
A: 0.212

Q: What about the composite z-score [6] of the same compound?
A: -0.109

Q: And the composite z-score [7]?
A: 0.373

Q: What about the z-score [8] of the same compound?
A: 0.524 (inactive)

Q: And the composite z-score [9]?
A: 0.437

Q: And the composite z-score [10]?
A: -0.0346

Q: What does the source list for O=C1OCC=C[C@H]2OC34C=CCN(Cc5ccccc5)C(=O)[C@H]3N(CCO)C(=O)[C@@H]4[C@@H]12 (stereo not given in full)?
A: composite z-score [1]: 0.322; composite z-score [2]: -0.0397; composite z-score [3]: -0.149; composite z-score [4]: -0.387; composite z-score [5]: -0.338; composite z-score [6]: 2.05; composite z-score [7]: 0.699; z-score [8]: -0.019 (inactive); composite z-score [9]: -0.331; composite z-score [10]: -0.236

Q: What does the source list for COC(=O)C1=CC(c2ccc(CO)cc2)=CC(C2CC2)N(Cc2sc3ccccc3c2Cl)C=C1C(=O)OC (stereo not given)?
A: composite z-score [1]: 0.541; composite z-score [2]: 1.99; composite z-score [3]: 0.0083; composite z-score [4]: 0.88; composite z-score [5]: 1.26; composite z-score [6]: 1.68; composite z-score [7]: 1.33; z-score [8]: -2.15 (inactive); composite z-score [9]: 1.32; composite z-score [10]: 0.065

Q: For COC(=O)C[C@H]1O[C@]2(C(=O)N(Cc3ccccc3)c3ccc(I)cc32)[C@@H](C)[C@@H]1[Si](C)(C)c1ccc(OC)cc1, which composite z-score [1] is on record?
A: 0.224

Q: What about the composite z-score [2] of the same compound?
A: -0.529

Q: What about the composite z-score [3] of the same compound?
A: -0.22

Q: What about the composite z-score [4] of the same compound?
A: 0.262

Q: And the composite z-score [5]?
A: -0.385

Q: And the composite z-score [6]?
A: -0.121

Q: What about the composite z-score [7] of the same compound?
A: -0.241

Q: And the z-score [8]?
A: 0.184 (inactive)

Q: What about the composite z-score [9] of the same compound?
A: -0.145

Q: And the composite z-score [10]?
A: -0.16

Q: Which composite z-score [1] does the source give for Cc1ccc(S[C@]2(C(=O)NC3CC3)CC(=O)N(Cc3cc(C(F)(F)F)cc(C(F)(F)F)c3)[C@@H]2c2ccc(CO)cc2)cc1 here?
A: -0.293

Q: And the composite z-score [2]?
A: 0.0772

Q: And the composite z-score [3]?
A: -0.138

Q: What about the composite z-score [4] of the same compound?
A: 0.138

Q: What about the composite z-score [5] of the same compound?
A: 0.1

Q: What about the composite z-score [6] of the same compound?
A: 0.522

Q: And the composite z-score [7]?
A: 1.24

Q: And the z-score [8]?
A: -0.799 (inactive)

Q: What about the composite z-score [9] of the same compound?
A: 0.0733

Q: And the composite z-score [10]?
A: -0.295
